Screening data from PubChem BioAssay.
Rows were chosen to be rich in hits. Some 19% of all compounds tested hit in one or more screens of this group.
KB-V1 cytotox: kills drug-selected multidrug resistant KB-V1 cells. Potency, µM (doses to about 46.1 µM), most hits filed as cytotoxic. 400,000 compounds, 3.4% hits. KB-V1 MDR cells viability, CellTiter-Glo, 72 h; further: nearly all actives have a fitted effect of over 60% in size
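Compound-treated KB-V1 multidrug-resistant cells, 72 h, 37 degrees C; viability by CellTiter-Glo. Fitted qHTS curves give the values.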
HT1080NT lethal: kills 2HG-producing HT-1080-NT fibrosarcoma cells. HT-1080-NT fibrosarcoma viability, CellTiter-Glo ATP luminescence, 48 h. Potency, µM (doses to about 46.1 µM), without a hit: at the top dose activity, negative = less viability, hits mostly cytotoxic. 360,000 compounds, 1.6% hits;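 further: NT is the 2HG producing partner of a matched IDH1 knockdown line; 0% = DMSO-treated cells and -100% = media-only wells without cells; nearly all actives have a fitted effect of over 55% in size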
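A 48-hour cytotoxicity screen used HT-1080-NT cells plated 2 hours before compound delivery. ATP-based CellTiter-Glo luminescence measured viability, normalized to DMSO and no-cell controls.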
TDP1 cell noCPT: qHTS for Inhibitors of human tyrosyl-DNA phosphodiesterase 1 (TDP1): qHTS in cells in absence of CPT. DT40 Tdp1-/- hTDP1 cells, no CPT, ATP luminescence, 48 h. AID 686978, 2013. 420,000 compounds, 15% hits. Potency, µM (doses to about 46.2 µM), for the others: at the top dose activity change, negative = growth inhibition, usual class: inhibitors; further: nearly all actives have a fitted effect of over 55% in size
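No-CPT arm: Tdp1-/-;hTDP1 DT40 cells (400/well) plus compounds, incubated ≥48 hr at 37 °C. Readout CellTiter-Glo luminescence.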
KB-3-1 tox: KB-3-1 parental cell cytotoxicity; Potency, µM (top dose mostly 46.1 µM), most hits filed as cytotoxic; 400,000 compounds, 1.4% hits; AID 1347075; KB-3-1 viability, CellTiter-Glo ATP luminescence, 72 h; further: nearly all actives have a fitted effect of over 60% in size
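Cells are dispensed, compounds pinned in, plates held at 37 °C for 72 h, then CellTiter-Glo is added and luminescence read after 10 minutes. Cell line: parental KB-3-1 in phenol-red-free DMEM, 10% FBS.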
HT1080 IDH1KD tx: HT-1080 IDH1 knockdown cell toxicity (counter line); AID 686971; Potency, µM (highest dose often 46.1 µM), inactives show top-dose activity, negative = toxicity, hits mostly cytotoxic; 360,000 compounds, 2% hits; HT-1080 IDH1 knockdown viability, ATP luminescence, 48 h;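 further: 0% = DMSO wells and -100% = cell-free medium wells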
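Luminescent ATP read-out (CellTiter-Glo, 10 min at room temperature) after 48 h compound exposure at 37 °C gave viability of IDH1-knockdown HT-1080 cells. Activity was normalised to DMSO and cell-free wells, then fitted as concentration-response curves.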
TDP1 cell CPT: growth inhibition of DT40 Tdp1-/-;hTDP1 cells with camptothecin (screen for TDP1 inhibitors). 420,000 compounds, 12% hits. Potency, µM (titrated, usually from 46.2 µM), for inactives: at the top dose activity change, negative = growth inhibition, most hits filed as inhibitors. chicken DT40 Tdp1-/-;hTDP1 cells + 20 nM CPT, ATP luminescence, 48 h; further: nearly all actives have a fitted effect of over 55% in size
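Chicken DT40 Tdp1-/- cells stably complemented with human TDP1 were seeded at 400 cells/well in medium containing 20 nM camptothecin, exposed to pin-transferred compounds, and grown at 37 °C for at least 48 hr. Viability was read as ATP luminescence.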
Starred values were filed as active, the others as inactive. The call rests on the fitted dose curve; in most records, active means well fitted curve in the direction sought with a large enough effect; inconclusive means small, poorly fitted or top-dose-only effect, or another doubt; inactive means no such curve, though single readings can be large; an effect the other way counts as inactive or inconclusive. Unless noted, on the % scale 0 is the no-effect control and ±100 the full control effect; potency means the concentration at half of the fitted maximal effect.

Results for CC(=O)Nc1ccc(NC(=O)CCc2c(C)nc3c(c(C)nn3-c3ccc(C)cc3)c2C)cc1 ?
TDP1 cell noCPT: inconclusive; TDP1 cell CPT: 15µM*

What do the screens show for `COc1ccc(CN2CCCC(c3nc(-c4ccncc4)ncc3-c3ccccc3C)C2)c(OC)c1` (stereo unspecified)?
TDP1 cell noCPT: inconclusive; TDP1 cell CPT: 2.6µM*

How did Cc1cc(C)cc(S(=O)(=O)Nc2cccc(-c3ccc(N4CCOCC4)nn3)c2)c1 do in these assays?
KB-V1 cytotox: inactive; TDP1 cell noCPT: -29%; KB-3-1 tox: inactive; TDP1 cell CPT: inconclusive

What do the screens show for `CC(=O)Oc1ccc(C2C3=C(CC(C)(C)CC3=O)Nc3cc4c(cc32)OCCO4)cc1` (stereo unspecified)?
KB-V1 cytotox: inactive; HT1080NT lethal: -2%; TDP1 cell noCPT: 6%; KB-3-1 tox: inactive; HT1080 IDH1KD tx: 0%; TDP1 cell CPT: -1%

Results for CC1(C(=O)NS(=O)(=O)c2ccc(C#N)cc2)CCN1C(=O)C1(c2ccccc2)CC1 (stereo unspecified) ?
KB-V1 cytotox: inactive; HT1080NT lethal: 20%; TDP1 cell noCPT: -26%; KB-3-1 tox: inactive; HT1080 IDH1KD tx: 6%; TDP1 cell CPT: 3%

Results for O=C(NCc1cccnc1)[C@@H]1CC=C[C@@H]2CCN(C3CCCCC3)C(=O)[C@@H]21 ?
KB-V1 cytotox: inactive; TDP1 cell noCPT: 2%; KB-3-1 tox: inactive; TDP1 cell CPT: -5%

Results for CCOCCCNc1nc2c(S(=O)(=O)c3ccc(CC)cc3)nnn2c2ccc(Cl)cc12 ?
KB-V1 cytotox: inactive; TDP1 cell noCPT: inconclusive; KB-3-1 tox: inactive; TDP1 cell CPT: inconclusive

How did O=C(NNS(=O)(=O)c1ccccc1[N+](=O)[O-])c1ccc(O)cc1 do in these assays?
KB-V1 cytotox: inactive; HT1080NT lethal: 19%; TDP1 cell noCPT: 3%; KB-3-1 tox: inactive; HT1080 IDH1KD tx: 6%; TDP1 cell CPT: 3%

How did COc1ccccc1NC(=O)C1CCN(c2ncnc3c2nc2n3CCCCC2)CC1 do in these assays?
KB-V1 cytotox: inactive; HT1080NT lethal: 0%; TDP1 cell noCPT: 18µM*; KB-3-1 tox: inactive; HT1080 IDH1KD tx: -5%; TDP1 cell CPT: 23µM*

Results for O=C(/C=C/c1cccc(C(F)(F)F)c1)Nc1cccc(C(F)(F)F)c1 ?
KB-V1 cytotox: inconclusive; HT1080NT lethal: 11µM*; TDP1 cell noCPT: 23µM*; KB-3-1 tox: inconclusive; HT1080 IDH1KD tx: 7.9µM*; TDP1 cell CPT: 23µM*

How did O=S1(=O)CC(N2CCN(CC3CC3)CC2)CN1C1CCCCC1 (stereo unspecified) do in these assays?
KB-V1 cytotox: inactive; HT1080NT lethal: inconclusive; TDP1 cell noCPT: -17%; KB-3-1 tox: inactive; HT1080 IDH1KD tx: 13%; TDP1 cell CPT: -21%

Results for COc1ccc(-c2nn(C)c3sc(C(=O)Nc4cccc(F)c4)cc23)cc1OC ?
KB-V1 cytotox: inconclusive; TDP1 cell noCPT: 10µM*; KB-3-1 tox: inactive; TDP1 cell CPT: 15µM*

What do the screens show for `CCOc1ccc(C2CC(=O)c3c([nH]c(C(=O)OCC4CCCCC4)c3C)C2)cc1` (stereo unspecified)?
KB-V1 cytotox: inactive; TDP1 cell noCPT: 18µM*; KB-3-1 tox: inactive; TDP1 cell CPT: inconclusive

Results for c1ccc(-c2nnc(-c3ccccn3)s2)nc1 ?
KB-V1 cytotox: inactive; HT1080NT lethal: -4%; TDP1 cell noCPT: inconclusive; KB-3-1 tox: inconclusive; HT1080 IDH1KD tx: -6%; TDP1 cell CPT: -23%

How did CCCCN(CC)CCNC(=O)c1cc2c(=O)oc3ccc(C)cc3c2s1 do in these assays?
KB-V1 cytotox: inactive; TDP1 cell noCPT: inconclusive; KB-3-1 tox: inactive; TDP1 cell CPT: inconclusive

How did Cc1ccc(NC(=O)/C=C/c2ccc(S(=O)(=O)N3CCOCC3)cc2)cc1S(=O)(=O)N(C)C do in these assays?
KB-V1 cytotox: inactive; HT1080NT lethal: inconclusive; TDP1 cell noCPT: 15µM*; KB-3-1 tox: inconclusive; HT1080 IDH1KD tx: 26µM*; TDP1 cell CPT: inconclusive

What do the screens show for `CCN1C(=NCc2cccc(C(F)(F)F)c2)N[C@@H](c2cccc(C(F)(F)F)c2)C(C(=O)OC)=C1C`?
KB-V1 cytotox: inconclusive; TDP1 cell noCPT: 5µM*; KB-3-1 tox: inconclusive; TDP1 cell CPT: 4.5µM*

Results for COc1ccc(CNC(=O)CCCN2C(=O)COc3ccc(C)cc32)cc1 ?
KB-V1 cytotox: inactive; TDP1 cell noCPT: -19%; KB-3-1 tox: inactive; TDP1 cell CPT: inconclusive

How did Cc1ccc(Nc2sc(C(=O)c3ccccc3)c(N)c2S(=O)(=O)c2ccccc2)cc1Cl do in these assays?
KB-V1 cytotox: inactive; TDP1 cell noCPT: inconclusive; KB-3-1 tox: inactive; TDP1 cell CPT: -27%

What do the screens show for `COc1ccc(-c2nnc(SCC(=O)Nc3cccc(Cl)c3)o2)cc1`?
KB-V1 cytotox: 16µM*; HT1080NT lethal: inconclusive; TDP1 cell noCPT: -4%; KB-3-1 tox: inconclusive; HT1080 IDH1KD tx: -30%; TDP1 cell CPT: -26%

What do the screens show for `Cc1ccc(CSCC(=O)N2CCN(c3ccccc3)CC2)cc1`?
KB-V1 cytotox: inactive; HT1080NT lethal: 0%; TDP1 cell noCPT: inconclusive; KB-3-1 tox: inactive; HT1080 IDH1KD tx: 13%; TDP1 cell CPT: inconclusive

How did Cc1ccc(Cl)cc1NC1=NC(=S)N(C(C)C)C12CCCCC2 do in these assays?
KB-V1 cytotox: inconclusive; HT1080NT lethal: -4%; TDP1 cell noCPT: 18µM*; KB-3-1 tox: inactive; HT1080 IDH1KD tx: -3%; TDP1 cell CPT: inconclusive

How did C=C1Cc2c(Cl)cc3[nH]c4c5c3c2[C@@]2(O)[C@@H]1C[C@@H]2C(C)(C)O[C@H]5[C@@H]1CC[C@@]2(O)[C@@]35O[C@@H]3[C@@H](O)[C@@H](C(=O)O)O[C@H]5CC[C@]2(C)[C@@]41C do in these assays?
TDP1 cell noCPT: 4.1µM*; TDP1 cell CPT: 5.8µM*

Results for CC1CCc2nc(NC(=O)Cc3ccc(Cl)cc3)sc2C1 (stereo unspecified) ?
KB-V1 cytotox: inactive; TDP1 cell noCPT: 18µM*; KB-3-1 tox: inactive; TDP1 cell CPT: inconclusive

Results for CCc1ccc(/C=C2/SC(=S)N(CCC(=O)NCCCN3CCOCC3)C2=O)cc1 ?
KB-V1 cytotox: inactive; HT1080NT lethal: -25%; TDP1 cell noCPT: -21%; KB-3-1 tox: inactive; HT1080 IDH1KD tx: -24%; TDP1 cell CPT: -30%

What do the screens show for `CC1(C)CC(=O)C2=C(C1)OC(N)=C(C#N)C2c1ccccc1[N+](=O)[O-]` (stereo unspecified)?
KB-V1 cytotox: inactive; HT1080NT lethal: -4%; TDP1 cell noCPT: inconclusive; KB-3-1 tox: inactive; HT1080 IDH1KD tx: 2%; TDP1 cell CPT: 21µM*
